# ChEMBL document CHEMBL3988442, “University of Dundee, Small-Polar-MMV Screening Library” (2021)
# About 960 (1.5%) of roughly 66,000 compounds showed an effect of 50% or more. For the sample, strong results were picked, then their nearest neighbours and some compounds at random.
# Test system: Trypanosoma brucei
# Test: Trypanosoma brucei 72 hour study
# Type: functional, organism-based
# Parameters: scale not given: in the data most compounds retested in dose-response had high values
structure (smiles),measurement,setting,value
CN(C)CCCN(Cc1cnn(C)c1)Cc1ccco1.O=C(O)CC(O)(CC(=O)O)C(=O)O,Percent Effect,"30.3 µM, […]",-23.52%
O=C(O)C(F)(F)F.O=C(O)C(F)(F)F.c1cncc(CN2Cc3nccn3CC(Cn3cccn3)C2)c1 (centres undefined),Percent Effect,"30.3 µM, […]",-81.67%
Cc1cc(-c2cnc(N3CCSCC3)nc2C(C)C)on1,Percent Effect,"30.3 µM, […]",-15.33%
Cc1noc(C)c1CN1CCOCC12CCN(c1cnccn1)CC2.O=C(O)C(F)(F)F,Percent Effect,"30.3 µM, […]",-24.7%
Cc1nc(C)c(C(=O)Nc2cc(N3CCC(C)CC3)ncn2)s1,Percent Effect,"30.3 µM, […]",-16.43%
CC1CCN(c2cc(NC(=O)C3CC3)ncn2)CC1,Percent Effect,"30.3 µM, […]",71.79%
Cc1ccccc1NC(=O)Nc1cc(N2CCCC2)ncn1,Percent Effect,"30.3 µM, […]",-35.39%
COc1ccc(-c2csc3c2c(N)nc(=O)n3CCCN(C)C)cc1,Percent Effect,"30 µM, 30.03 µM",-33.83%
CN(C)C(=O)C1CCN(Cc2csc(C(C)(C)C)n2)CC1,Percent Effect,10 µM,-5.321%
CCOC(=O)C1CCN(Cc2csc(C(C)(C)C)n2)CC1,Percent Effect,"30 µM, 30.03 µM",96.9%
CCCNC(=O)C1CCN(Cc2csc(C(C)(C)C)n2)CC1,Percent Effect,"30 µM, 30.03 µM",-44.58%
CCNc1ccnc(CN2CCCC2C(=O)Nc2nccs2)c1 (centres undefined),Percent Effect,"30.3 µM, […]",28.37%
CC(=O)Nc1cccc(CN2CCCC2C(=O)Nc2nccs2)c1 (centres undefined),Percent Effect,"30.3 µM, […]",-3.044%
O=C(Nc1nccs1)C1CCCN1Cc1ccccn1 (centres undefined),Percent Effect,"30.3 µM, […]",98.2%
O=C(NC[C@]12COC[C@H]1CN(Cc1cccs1)C2)c1ccsc1.O=C(O)C(F)(F)F,Percent Effect,"30 µM, 30.03 µM",48.3%
O=C(O)C(F)(F)F.c1csc(CN2CCn3c(Cn4cncn4)cnc3C2)c1,Percent Effect,"30.3 µM, […]",-144.4%
CC1=N[C@@]2(CC[C@@H]3CN(CC4CC4)C[C@@H]32)C(=O)N1CC1CC1.O=C(O)C(F)(F)F,Percent Effect,"30.3 µM, […]",-38.25%
Cc1cnn(CCNCc2nnc(-c3occc3C)o2)c1,Percent Effect,10 µM,-38.66%
O=C(O)C(F)(F)F.O=C(O)C(F)(F)F.c1cnc(N2CCCC3(CCN(c4ncccn4)C3)C2)nc1 (centres undefined),Percent Effect,"30 µM, 30.03 µM",-31.26%
CC(C)N1CCC2(CCCN(c3nccc(C(F)(F)F)n3)C2)CC1.O=C(O)C(F)(F)F,Percent Effect,"30.3 µM, […]",63.32%
O=C(O)C(F)(F)F.O=C1CC2(CCN(CC3CCOC3)CC2)c2ccccc2N1CC1CC1 (centres undefined),Percent Effect,"30.3 µM, […]",-4.569%
Cc1ccc(CN2CCC3(C2)C(=O)N(CC(N)=O)c2ccccc23)s1 (centres undefined),Percent Effect,"30 µM, 30.03 µM",-6.982%
O=C(O)C(F)(F)F.O=C(O)C(F)(F)F.OCCN1CC2(CCN(CC3CC3)CC2)c2ccccc21,Percent Effect,"30 µM, 30.03 µM",101.2%
O=C(O)C(F)(F)F.c1cnc(N2CC3(CCN(CC4CCOC4)CC3)c3ccccc32)nc1 (centres undefined),Percent Effect,"30 µM, 30.03 µM",-50.98%
O=C(O)C(F)(F)F.O=C(O)C(F)(F)F.c1cnc(N2CCC3(CCN(CC4CCOC4)CC3)CC2)nc1 (centres undefined),Percent Effect,"30 µM, 30.03 µM",-26.62%
CC(C)CN1C(=O)C2(CCN(CC3CCOCC3)C2)c2ccccc21.O=C(O)C(F)(F)F (centres undefined),Percent Effect,"30.3 µM, […]",-1.145%
O=C(O)C(F)(F)F.c1cnc(N2CCCC3(CCN(CC4CCOC4)CC3)C2)nc1 (centres undefined),Percent Effect,"30 µM, 30.03 µM",56.13%
CN1CCC2(CCCN(c3nccc(C(F)(F)F)n3)C2)CC1.O=C(O)C(F)(F)F,Percent Effect,"30.3 µM, […]",3.781%
Cc1ccc(CN2CCC3(C2)C(=O)N(CC2CC2)c2ccccc23)s1.O=C(O)C(F)(F)F (centres undefined),Percent Effect,"30.3 µM, […]",92.57%
O=C(O)C(F)(F)F.c1cnc(N2CCC3(CCN(CC4CCOC4)CC3)C2)nc1 (centres undefined),Percent Effect,"30 µM, 30.03 µM",-13.94%
CN(C)S(=O)(=O)c1cccc(CNc2cc(CO)ccc2Cl)c1,Percent Effect,"30.3 µM, […]",18.15%
Cc1cc(CN2CCC(c3nccn3C(C)C)CC2)ccc1F,Percent Effect,"30 µM, 30.03 µM",-24.52%
COc1cc(C(=O)N2CCCC(c3cc(C)[nH]n3)C2)cc(OC)c1C (centres undefined),Percent Effect,"30.3 µM, […]",-7.766%
Cc1cc(C(=O)N2CCc3nc(C4CCCN4)ncc3C2)cs1.Cl (centres undefined),Percent Effect,"30.3 µM, […]",-23.19%
CC1=C[C@@H](CN2CCOCC2)[C@H](C(C)C)C[C@H]1Cc1nnc(C)o1,Percent Effect,"30 µM, 30.03 µM",60.87%
O=C(O)C(F)(F)F.O=C(c1cscn1)N1CCCC2(CCN2Cc2cccc(F)c2)C1 (centres undefined),Percent Effect,"30.3 µM, […]",27.36%
COCC(=O)N1CCCC(COc2ccccc2C)C1 (centres undefined),Percent Effect,"30 µM, 30.03 µM",-51.53%
Cc1cc(C)c2cc(CNCc3ccco3)c3nn(C)c(=O)n3c2c1,Percent Effect,"30.3 µM, […]",8.532%
Cc1cc(F)ccc1S(=O)(=O)NCC(O)c1cccn1C (centres undefined),Percent Effect,"30.3 µM, […]",2.147%
CCn1ncc(-c2cc(C(F)F)nc3sc(C(N)=O)c(N)c23)c1C,Percent Effect,"30 µM, 30.03 µM",26.92%
CN(C)C(=O)CN1C(=O)C[C@@H]2[C@@H]1CCN2Cc1cccc(C#N)c1.O=C(O)C(F)(F)F,Percent Effect,"30.3 µM, […]",-180.8%
COc1ccc(C(=O)NC[C@H]2COCc3nc4cc(C)ccc4n32)cc1,Percent Effect,"30.3 µM, […]",101.3%
CCN(CC)Cc1cc(=O)n2c(n1)CN(C(=O)c1ccc[nH]1)CCC2,Percent Effect,"30.3 µM, […]",11.69%
CC(C)c1ccc(C(CN)N2CCc3sccc3C2)cc1 (centres undefined),Percent Effect,"30.3 µM, […]",99.87%
CN1CC2(CCN(C(=O)c3cccnc3)CC2)c2cccc(F)c21.Cl,Percent Effect,"30.3 µM, […]",-15.84%
CC(=O)N1CCN(Cc2ccc(F)cc2)CC2(CC(=O)N(C)C2)C1.O=C(O)C(F)(F)F (centres undefined),Percent Effect,"30.3 µM, […]",-72.99%
NC(=O)c1c[nH]nc1NC(=O)c1cccc(Cl)c1,Percent Effect,"30.3 µM, […]",-12.02%
O=C1CCC2(CCN(Cc3cscn3)CC2)CN1[C@H]1CC[C@H](O)CC1,Percent Effect,"30 µM, 30.03 µM",-1.213%
O=C(NC1CCCC1)C1Cc2nc(-c3ccsc3)sc2N1CC1CC1 (centres undefined),Percent Effect,"30.3 µM, […]",33.5%
